The results in this text go back to PubChem BioAssay (Tox21).

Several values for one entry are separate records, joined by “and”; a condition that tells them apart may be missing. Equal entries are not always repeated. Inconclusive results are not listed. Some compounds were tested as several samples or in several runs, with calls that do not always agree. Activity calls are given as the source filed them. Calls follow the shape of the dose curve; as a rule, active = well fitted cell-killing curve with a large enough effect in the repeat runs; inconclusive = weak or mixed curves; inactive = no such curve, though single readings can be large or run the other way.
Potency is read from the fitted curve at half-maximal effect.

The experiment in a line: qHTS assay to identify small molecule agonists of the peroxisome proliferator-activated receptor delta (PPARd) signaling pathway - cell viability counter screen (AID 743211). Also: nearly all actives have a fitted effect of over 55% in size. To be noted: PPARd-bla HEK293H viability, CellTiter-Glo luminescence, 17 h; series mostly up to 62.6 µM. An excerpt: U.S. Tox21 Program National Center for Advancing Translational Sciences [NCATS] NIH Chemical Genomics Center [NCGC] U.S. Environmental Protection Agency [EPA] National Institutes of Environmental Health Sciences [NIEHS] National Toxicology Program [NTP] U.S. Food and Drug Administration [FDA] Tox21 Assay Overview: The peroxisome proliferator-activated receptors (PPARs) are lipid-activated transcription factors of the nuclear receptor superfamily with three distinct subtypes namely PPAR alpha, PPAR delta (PPARd) and PPAR gamma. All these subtypes heterodimerizes with Retinoid X receptor (RXR) and have different physiological functions. […] To identify the compounds that activate PPAR-delta signaling, GeneBLAzer PPAR delta UAS-bla HEK293H cell line (Invitrogen, Carlsbad, CA, USA) containing a beta-lactamase reporter gene under the control of an Upstream Activator Sequence (UAS) was used to screen the Tox21 compound library. The cytotoxicity of the Tox21 compound library against the PPARd-bla cell line was tested in parallel by measuring the cell viability using CellTiter-Glo assay (Promega, Madison, WI) in the same wells.
Tox21 Assay Protocol Summary: PPARd-bla cells were dispensed at 3000 cells/6uL/well in 1536-well black wall/clear bottom plates using a Multidrop Combi (Thermo Fisher Scientific, Waltham, MA) dispenser. After the assay plates were incubated at 37 C and 5% CO2 for 5 h, 23 nL of compounds dissolved in DMSO, positive controls or DMSO only was transferred to the assay plate by a Pintool station (Kalypsys, San Diego, CA). The assay plates were incubated at 37C for 17 h. After 1 uL of LiveBLAzerTM B/G FRET substrate was added using a Bioraptr Flying Reagent Dispenser (FRD) workstation (Beckman Coulter, Indianapolis, IN, USA), the plates were incubated at room temperature for 2 h, and fluorescence intensity was measured by an Envision plate reader (PerkinElmer, Shelton, CT). For cell viability readout that measures cytotoxicity, 3 ul/well of CellTiter-Glo reagent was added into the assay plates using a Bioraptr FRD. After 30 min incubation at room temperature, the luminescence intensity in the plates was measured using a ViewLux plate reader (PerkinElmer).
In the case of `C[C@H]1O[C@@H](O[C@H]2[C@@H](O)C[C@H](O[C@H]3[C@@H](O)C[C@H](O[C@H]4CC[C@@]5(C)[C@H](CC[C@@H]6[C@@H]5C[C@@H](O)[C@]5(C)[C@@H](C7=CC(=O)OC7)CC[C@]65O)C4)O[C@@H]3C)O[C@@H]2C)C[C@H](O)[C@@H]1O`, the Potency was 0.0385 µM (active).
Under `CNCC[C@H](Oc1cccc2ccccc12)c1cccs1` stands 6.68 µM (active).
The figure for `CC=O` is 45.7 µM (active); for `Cc1oc(-c2ccccc2)nc1CCOc1ccc(C[C@H](Nc2ccccc2C(=O)c2ccccc2)C(=O)O)cc1` it is 34.7 µM (active).
Under `O=C(O)CC(=O)O` stands “inactive”; under `C[C@]12CC[C@H]3C(=CCc4cc(O)ccc43)[C@@H]1CCC2=O`, “inactive”; under `CCC1(c2cnc[nH]2)Cc2ccccc2C1`, “inactive”.
On to `CCCCCCC(C)Nc1ccc(Nc2ccccc2)cc1` (stereo not given), for which the Potency was 43.6 µM (active).
For `Cc1cn[nH]c1`, the Potency entry is “inactive”.
Under `Clc1ccc(C(Cn2ccnc2)OCc2c(Cl)cccc2Cl)c(Cl)c1` (stereo not given) stands 26.6 µM (active); under `C=C(C)C(=O)OCCC[Si](Cl)(Cl)Cl`, “inactive”; under `Cc1c(-c2ccc(O)cc2)n(Cc2ccc(OCCN3CCCCCC3)cc2)c2ccc(O)cc12`, 26.6 µM (active).
On to `CCCCCCCC/C=C\CCCCCCCC(=O)NCc1ccc(O)c(OC)c1`, for which the Potency was 23.7 µM (active).
In the case of `CCCCN(CCCC)CCC(O)c1cc2c(Cl)cc(Cl)cc2c2cc(C(F)(F)F)ccc12` (stereo not given), the Potency was 33.5 µM (active).
The figure for `NC(=O)c1nc(-c2cccc(-c3cc(F)ccc3OCC(F)(F)C(F)(F)F)c2)n[nH]1` is 49 µM (active).
Consider `CC(=O)Oc1ccc(C2(c3ccc(OC(C)=O)cc3)Oc3ccccc3NC2=O)cc1`, for which the Potency entry was “inactive”.
The entry for `CC(C)=C1CC[C@@H](C)CC1=O` is “inactive”; for `O=S(=O)(O)CCCN1CCOCC1` it is “inactive”; for `Oc1ccc(-c2ccccc2)c(Cl)c1` it is “inactive”.
`CC(C)(c1cc(Br)c(OCCO)c(Br)c1)c1cc(Br)c(OCCO)c(Br)c1`: the Potency is 15.1 µM (active).
The figure for `CNC(=S)NN` is 12.3 µM (active); for `CCOC(=O)[C@@](C)(N)Cc1ccc(O)c(O)c1` it is “inactive”.
As to `CCN(CC)c1ccc(N)cc1`, the Potency is 44.8 µM (active).
Under `Cc1ccc(-n2[nH]c(C)c(N=Nc3cccc(-c4cccc(C(=O)O)c4)c3O)c2=O)cc1C` stands 26.6 µM (active); under `CSc1ccc2c(c1)N(CCC1CCCCN1C)c1ccccc1S2` (stereo not given), “inactive and 9.44 µM (active)”.
Under `CC(=O)OC(OC(C)=O)c1ccc([N+](=O)[O-])o1` stands 49.8 µM (active); under `O=C(O)CCn1c2c(c3ccccc31)C[C@H](NS(=O)(=O)c1ccc(F)cc1)CC2`, “inactive”; under `O=C1NCCN1CCN1CCC(c2cn(-c3ccc(F)cc3)c3ccc(Cl)cc23)CC1`, 23.7 µM (active).
Under `CCCCCCCCCCCCCCCC` stands “inactive”; under `COc1ccccc1OCCNCC(O)COc1cccc2[nH]c3ccccc3c12` (stereo not given), 23.7 µM (active).
Turning to `CCc1cccc(C)c1`, the Potency result is “inactive”.
Consider `CCCCCCOc1cc(C)c(O)c(C)c1C`, for which the Potency result was “inactive”.
Under `CCCC(CC)CCCCCCCN` (stereo not given) stands “inactive”; under `SCCCCCCCCS`, “inactive”.
Under `C=CC(=O)OCC(O)COc1ccccc1` (stereo not given) stands 49 µM (active); under `CCCCCCCC/C=C/CCCOC(C)=O`, “inactive”; under `Cc1c(C)n(Cc2ccccc2)c2ccc(C(=O)OCCN(C)C)cc12`, 26.6 µM (active).
On to `COC(=O)NCCC[Si](OC)(OC)OC`, for which the Potency entry is “inactive”.
The figure for `Nc1ncnc2c1ncn2[C@@H]1O[C@H](COP(=O)(O)O)[C@@H](O)[C@H]1O` is 10.6 µM (active); for `CCCCCCCCCCCCCCNCCO` it is “inactive”.
